A selection: hits, their analogues and other compounds. The true share with any hit is near 2.9%.
SNCA expr inh – SNCA gene expression inhibition; HEK-293 SNCA-luciferase knock-in, luminescence, 24 h; Potency, µM (doses to about 57.2 µM), without a hit: at the highest dose activity change, negative = inhibition, usual class: inhibitors; actives 0.17% (n = 140,000); AID 1671194;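 note: potency is the fitted concentration of half-maximal effect; plate controls were DMSO cells for no effect and cell-free wells for full effect; nearly all actives have a fitted effect of over 45% in size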
KDM5B inh – blocks human KDM5B histone demethylase activity. Q9UGL1. KDM5B demethylase, FDH-coupled NADH fluorescence (FDH is formaldehyde dehydrogenase). Potency, µM (series often up to 57.7 µM), most hits filed as inhibitors. actives 2.6% (n = 220,000). AID 1347165; note: potency is the fitted concentration of half-maximal effect; 0% is about no effect; nearly all actives have a fitted effect of over 70% in size
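Coupled FDH/NAD⁺ fluorescence readout. KDM5BΔAP 200 nM final; compound titration, 10 min RT preincubation; substrate mix 12.5 µM H3K4me3, 25 µM 2-OG, 50 µM Fe(II), 100 µM ascorbate, 0.25 mM NAD⁺, 0.25 U/mL FDH; ΔRFU over 30 min.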
HEK293 viab – counter-screen for SNCA expression inhibitors: cell viability; actives 0.12% (n = 150,000); AID 1671193; HEK-293-SNCA-luc viability, GF-AFC fluorescence, 24 h; Potency, µM (doses to about 57.1 µM), for the others: at the top dose activity change, negative = cytotoxicity, most hits filed as cytotoxic;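 note: potency is the fitted concentration of half-maximal effect; 0% = DMSO-treated cells and -100% = medium-only wells without cells; nearly all actives have a fitted effect of over 30% in size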
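Cytotoxicity counterscreen: after 24 h compound treatment of genome-edited SNCA-luciferase HEK-293 cells, live-cell protease substrate GF-AFC read by fluorescence after 30 min; activity scaled between DMSO (0%) and medium-only (-100%), curves Hill-fitted.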
IP6K1 inhibitor – inhibitors of human IP6K1. activity change, % (series mostly up to about 58 µM). actives 0.81% (n = 140,000). AID 1645851. Q92551. IP6K1 kinase, ADP-Glo luminescence, 2 h; active compounds read low; in the data active = activity change below about -25%; note: % is set by controls: 0 for no effect and ±100 for the full control effect
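ADP-Glo luminescence measures ADP made by human IP6K1 during a 2 h RT reaction with ATP/IP6 (mix at 1.3 mM/130 uM); top library doses 57.5 and 19.1 uM final.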
Numbers without * were called inactive; i = inactive; ? = inconclusive; / = not tested or not shown; [ ] = another dose, or the depositor's remark. Unless noted, calls come from the whole dose curve; as a rule, active = well fitted curve in the direction sought with a large enough effect; inconclusive = small, poorly fitted or top-dose-only effect, or another doubt; inactive = no such curve, though single readings can be large; an effect the other way counts as inactive or inconclusive.

SMILES | SNCA expr inh | KDM5B inh | HEK293 viab | IP6K1 inhibitor
CCn1cnnc1CCNC(=O)c1cc(-c2ccc(C)cc2)nc2ccccc12 | ? | 28.2µM* | 3.0% | 8.8
CC(=O)Nc1ccc(CC(=O)N2CCc3c(nc4cc(-c5ccccc5Cl)[nH]n4c3=O)C2)cc1 | 23.0% | 25.1µM* | 8.0% | 31.4
Cc1noc(C)c1-c1cc(-c2cccc(CO)c2)cn2cncc12 | 4.2%[87.6 µM] | 35.5µM* | 3.7%[87.6 µM] | -13.7
COc1cc(OC)cc(-c2onc(C)c2C(=O)NCCC(c2ccccc2)c2ccccc2)c1 | -16.0% | 31.6µM* | 0.7% | -15.6
Cn1c(C(=O)NCCN2CCOCC2)nc2nc(-c3ccccc3)c(Cl)cc21 | 29.5%[87.6 µM] | 35.5µM* | 9.8%[87.6 µM] | 6.1
CSCCNC(=O)c1cc(Br)cn2ccnc12 | 76.1%[87.6 µM] | 35.5µM* | 1.4%[87.6 µM] | -3.8
COc1cccc(-c2cc3c(=O)n(CCNC(=O)c4c(F)cccc4F)ccn3n2)c1 | 64.5% | ? | 1.9% | -12.4
CC(C)(C)c1ccc(OCC(O)CNS(=O)(=O)Cc2ccccc2)cc1 (centres undefined) | / | i | / | /
Cc1cccc(N2CCN(c3ncncc3-c3nc(-c4ccccc4)no3)CC2)c1 | 78.8% | 22.4µM* | 3.7% | 1.5
COC(=O)C1=C(C)N=C2SC=C(CC(=O)N(C)Cc3ccco3)N2C1c1ccc(Cl)cc1 (centres undefined) | -8.2% | 17.8µM* | 19.5% | 10.4
CCc1cccc(NC(=O)CN2c3ccccc3S(=O)(=O)c3ccccc32)c1 | -0.7% | ? | -13.6% | -8.2
O=C(CCc1ncc(-c2ccccc2F)o1)Nc1ccc(Cl)cc1 | / | i | / | /
Cc1ccc(-c2nc(CNC(=O)C(C)CN)[nH]c2-c2ccccn2)cc1 (centres undefined) | -7.0% | i | 1.1% | -0.4
CCCN1CCN(c2ccc(-c3nc(C)no3)cn2)CC1 | 10.5% | i | -14.9% | 12.4
Cc1cc(-c2nc3ncccc3[nH]2)c(C)[nH]1 | 151.2%[87.6 µM] | ? | -2.8%[87.6 µM] | 7.9
COCCOC1CCOC2(CCN(C(=O)c3ccc(F)cc3)CC2)C1 (centres undefined) | -14.1% | i | 1.1%[12.5 µM] | 2.6
O=C1[C@H](Cc2ccc(O)cc2)N2C(=O)CCN(C(=O)NCc3ccccc3)[C@H]2CN1Cc1cccc2ccccc12 | ? | / | 24.1µM* | /
O=C(CCc1ccc(O)cc1)NNC(=S)NCCc1ccccc1 | / | i | / | /
Cc1noc(-c2cccs2)c1C(=O)NCCCCc1ccccc1 | 5.3% | 31.6µM* | -1.5% | -10.3
O=C1Nc2ccccc2CC12CCCN2Cc1ccc(C(F)(F)F)cc1 (centres undefined) | ? | ? | ? | -6.3
Cc1ccc(Sc2c(C)nn(C(C)(C)C)c2OC(=O)C(C)(C)C)cc1 | -5.4% | ? | 5.7% | 12.7
Cc1cc(CNC(=O)c2cc(-c3ccccc3F)cc3c2OCCN3C)no1 | ? | 31.6µM* | -12.0%[87.6 µM] | -21.7
O=C1NCC2(CCN(c3nccc(CCC(F)(F)F)n3)CC2)O1 | -10.2% | 20µM* | -0.2% | -6.7
C=CCNC(=O)C(NC(=O)c1cccs1)C1CCN(C(=O)c2ccc(F)cc2)CC1 (centres undefined) | -20.0% | 28.2µM* | 3.0% | 12.3
COc1ccc(S(=O)(=O)NC2CCN(C(=O)Nc3ccc(Br)cc3F)CC2)cc1 | / | i | / | /
SMILES | SNCA expr inh | KDM5B inh | HEK293 viab | IP6K1 inhibitor
Cn1ncc2c(NCCc3cn4ccccc4n3)nc(C3CCCC3)nc21 | -4.7% | 20µM* | 3.8% | 16.7
CCOCC1(C)COc2ccc(C(=O)NCc3cc(OC)cc(OC)c3)cc2N1 (centres undefined) | -11.7%[87.6 µM] | 31.6µM* | 3.5%[87.6 µM] | 1.9
Cc1ccc(C)c(C(=O)Nc2ccc3[nH]c(C)cc3c2)c1 | / | i | / | /
Cc1cn2nc(C(=O)Nc3ccc(C(=O)NCCc4cccs4)cc3)cc2c(=O)[nH]1 | -24.0% | 25.1µM* | -7.8% | 7.1
O=C(CCc1ccccc1)N1CCN(c2cc(-c3cccs3)[nH]n2)CC1 | 26.5% | ? | 1.0% | 6.9
O=C(NCCc1csc(-c2ncccn2)n1)C1NCCc2[nH]cnc21 (centres undefined) | -5.9% | i | -11.1% | -11.3
COc1ccc(-c2cc3nc4c(c(=O)n3[nH]2)CN(C(=O)CCc2ccccc2)CC4)cc1 | -24.1% | 5.62µM* | 2.9% | 0.0
CC(C)c1ccc(CC(=O)N2CCCc3ncc(C(=O)Nc4cccc(C(F)(F)F)c4)cc32)cc1 | -16.6% | 25.1µM* | -24.9% | 7.1
COc1ccccc1-c1ccnc(N[C@H]2CO[C@H]3[C@@H]2OC[C@@H]3NC(=O)c2ccc(C)cc2)n1 | 5.1% | ? | -3.4% | -0.3
CCCCNC(=O)Cc1csc2nc(C)c(-c3cc(C)n(-c4ccc(C)cc4C)n3)c(=O)n12 | -6.8% | ? | -18.1% | 1.8
COc1ccc(C(=O)N2CCCN(c3cc(-c4ccc(C)c(C)c4)[nH]n3)CC2)cc1OC | -7.2% | i | -0.9% | -6.4
COc1ccc(NC(=O)c2cc3c(N(C)Cc4ccccc4)nc(C)cn3n2)cc1OC | 1.7% | 31.6µM* | ? | 0.0
O=C(NCCc1ccc(Cl)cc1)c1nc2sccn2c1Br | 21.4% | i | 2.8% | -8.4
CCN(CC)Cc1cc(-c2nc(C3CCOC3)no2)c(-c2ccccc2)o1 (centres undefined) | -18.2% | 25.1µM* | -9.0% | 0.6
O=C(c1cccc2[nH]ccc12)N1CCC2(CC1)CN(c1ncccn1)CC2CO (centres undefined) | -7.1% | 31.6µM* | -7.9% | 10.9
COc1ccc(-c2nc(-c3nnn4c3COC(c3ccccc3Cl)C4)no2)cc1 (centres undefined) | -12.4% | i | 4.5% | 2.5
CCC(C)CC(=O)OC1C(=O)C(CO)=CC(O)C1C(C)C (centres undefined) | / | / | 18.9µM* | -7.5
COc1cccc(-c2ccnc3nc(C4CCC4)nn23)c1 | 2.3% | 28.2µM* | 1.9% | -10.4
N#Cc1ccc(CN2CCCC3(COc4ccccc4C(=O)N3)C2)cc1 (centres undefined) | ? | 35.5µM* | 1.9% | 16.6
C[C@H](C(=O)NCCN1CCOCC1)C1CC[C@@]2(C)Cc3sc(-c4ccccc4)nc3[C@@H](C)[C@@H]2[C@H]1O (some centres undefined) | 0.794µM* | 25.1µM* | 2.1% | -2.8
O=[N+]([O-])c1ccccc1NN=C1CCCC1 | / | i | / | /
COCCOC1CCOC2(CCN(C(=O)c3ccc(OC)nc3)CC2)C1 (centres undefined) | 17.3% | i | -11.6%[12.5 µM] | 12.8
COc1ccc(C(=O)Nc2ccccc2C(=O)Nc2ccccc2)cc1Br | / | i | / | /
Cn1nccc1-c1ccc2ncn(-c3ccccc3)c(=O)c2n1 | 3.1%[87.6 µM] | 31.6µM* | 1.6%[87.6 µM] | 1.2
Cc1ccc(-c2ccccc2CN2CCC(C(=O)N3CCN(c4ncccn4)CC3)CC2)cc1Cl | ? | / | -13.7% | -7.9
CC(C)(Oc1nn(Cc2cccc(Cl)c2)c2ccccc12)C(=O)NC1CCOCC1 | ? | ? | -13.9%[87.6 µM] | -7.5
CCS(=O)(=O)c1ncc(Cl)c(C(=O)N(Cc2ccccc2)Cc2ccco2)n1 | ? | ? | 8.91µM* | -5.4
O=C(NCCc1ccc(Cl)cc1)c1cc(-c2cccc(C(F)(F)F)c2)c2nncn2n1 | -20.4% | 79.4µM* | -18.0% | -4.1

Compound activity from PubChem.
